# Source: the supplement of paper PMC10849652
# The full data set covers some 8,800 targets. This sample favours those with a hit. About 0.5% of all pairs of compound and target were hits. A number with no mark means an inactive call.
# Compound: Cc1ccc(-n2nc(C(C)(C)C)cc2NC(=O)Nc2ccc(OCCN3CCOCC3)c3ccccc23)cc1 [doramapimod]
# Experiment: log2 fold change, soluble protein after heating vs DMSO (PISA); higher = thermal stabilisation; K562 lysate, 10 uM; active = over 0.2 and 3.5 SD of the protein, either way, in both replicates (recomputed)
# Method in brief: (§1)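 Pellets of K562 cells were dounce-homogenised in PBS pH 7.4 with 1 mM MgCl2, and the crude extract was held at 1 mg/mL protein for a 30 min treatment with 10 μM compound. Aliquots were heated for 3 min over 48°C-58°C and pooled before NP-40 was added to 0.5% at 4°C. The supernatant from 21,000xg for 90 min was quantified by TMTpro 16plex LC-MS/MS with channel sums equalised. Values are reported from duplicates as log-two fold change in thermal stability relative to solvent controls.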
# Sequence of UniProt Q9UKA4 (Q9UKA4 whole entry, looked up): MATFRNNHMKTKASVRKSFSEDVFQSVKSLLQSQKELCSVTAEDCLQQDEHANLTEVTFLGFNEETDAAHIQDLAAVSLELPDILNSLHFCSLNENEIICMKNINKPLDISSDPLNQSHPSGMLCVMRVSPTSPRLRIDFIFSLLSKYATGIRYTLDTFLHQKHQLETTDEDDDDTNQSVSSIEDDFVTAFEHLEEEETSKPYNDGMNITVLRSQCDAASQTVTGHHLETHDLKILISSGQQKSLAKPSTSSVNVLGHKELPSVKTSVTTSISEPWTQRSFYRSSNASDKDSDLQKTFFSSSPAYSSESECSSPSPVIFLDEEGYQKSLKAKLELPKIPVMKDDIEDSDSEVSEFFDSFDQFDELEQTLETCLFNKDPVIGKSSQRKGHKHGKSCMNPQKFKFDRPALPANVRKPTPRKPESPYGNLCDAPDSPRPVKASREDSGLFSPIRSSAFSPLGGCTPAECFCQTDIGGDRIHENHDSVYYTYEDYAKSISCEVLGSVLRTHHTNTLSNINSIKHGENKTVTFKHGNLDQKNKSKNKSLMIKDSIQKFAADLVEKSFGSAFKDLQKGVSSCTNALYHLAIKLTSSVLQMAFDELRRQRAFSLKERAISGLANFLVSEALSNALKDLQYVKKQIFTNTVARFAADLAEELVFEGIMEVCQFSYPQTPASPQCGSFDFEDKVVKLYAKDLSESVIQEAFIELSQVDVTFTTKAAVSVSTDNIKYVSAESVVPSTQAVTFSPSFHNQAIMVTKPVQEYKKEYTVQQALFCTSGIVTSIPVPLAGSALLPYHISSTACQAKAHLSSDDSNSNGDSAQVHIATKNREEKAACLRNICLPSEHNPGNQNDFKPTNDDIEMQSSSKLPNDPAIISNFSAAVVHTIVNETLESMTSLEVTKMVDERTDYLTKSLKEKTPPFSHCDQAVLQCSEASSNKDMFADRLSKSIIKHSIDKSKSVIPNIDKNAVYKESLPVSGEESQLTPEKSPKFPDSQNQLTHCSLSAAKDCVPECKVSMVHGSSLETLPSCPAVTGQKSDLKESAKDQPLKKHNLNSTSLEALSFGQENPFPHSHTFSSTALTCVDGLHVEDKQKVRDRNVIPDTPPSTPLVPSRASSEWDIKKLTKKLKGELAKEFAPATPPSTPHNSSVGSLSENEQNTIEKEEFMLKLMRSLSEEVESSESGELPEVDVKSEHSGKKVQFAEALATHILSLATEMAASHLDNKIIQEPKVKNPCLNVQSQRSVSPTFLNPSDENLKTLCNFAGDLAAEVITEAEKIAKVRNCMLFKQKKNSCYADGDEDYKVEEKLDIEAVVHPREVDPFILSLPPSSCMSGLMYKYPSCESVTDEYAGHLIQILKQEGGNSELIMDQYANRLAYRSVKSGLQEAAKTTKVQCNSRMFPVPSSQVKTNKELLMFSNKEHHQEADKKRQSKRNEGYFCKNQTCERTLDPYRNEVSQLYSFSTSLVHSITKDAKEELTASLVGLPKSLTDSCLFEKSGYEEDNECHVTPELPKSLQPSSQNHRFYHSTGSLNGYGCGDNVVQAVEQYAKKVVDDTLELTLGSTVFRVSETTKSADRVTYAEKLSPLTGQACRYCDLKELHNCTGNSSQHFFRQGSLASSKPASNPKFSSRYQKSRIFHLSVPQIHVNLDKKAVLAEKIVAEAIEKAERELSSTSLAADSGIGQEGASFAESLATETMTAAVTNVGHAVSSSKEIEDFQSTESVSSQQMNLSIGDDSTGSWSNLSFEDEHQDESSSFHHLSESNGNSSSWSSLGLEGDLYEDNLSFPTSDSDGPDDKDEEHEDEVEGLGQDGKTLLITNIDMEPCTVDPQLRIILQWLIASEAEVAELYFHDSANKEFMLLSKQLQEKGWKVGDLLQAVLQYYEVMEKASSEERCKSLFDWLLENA
# Sequence of UniProt P31751 (P31751 whole entry, looked up): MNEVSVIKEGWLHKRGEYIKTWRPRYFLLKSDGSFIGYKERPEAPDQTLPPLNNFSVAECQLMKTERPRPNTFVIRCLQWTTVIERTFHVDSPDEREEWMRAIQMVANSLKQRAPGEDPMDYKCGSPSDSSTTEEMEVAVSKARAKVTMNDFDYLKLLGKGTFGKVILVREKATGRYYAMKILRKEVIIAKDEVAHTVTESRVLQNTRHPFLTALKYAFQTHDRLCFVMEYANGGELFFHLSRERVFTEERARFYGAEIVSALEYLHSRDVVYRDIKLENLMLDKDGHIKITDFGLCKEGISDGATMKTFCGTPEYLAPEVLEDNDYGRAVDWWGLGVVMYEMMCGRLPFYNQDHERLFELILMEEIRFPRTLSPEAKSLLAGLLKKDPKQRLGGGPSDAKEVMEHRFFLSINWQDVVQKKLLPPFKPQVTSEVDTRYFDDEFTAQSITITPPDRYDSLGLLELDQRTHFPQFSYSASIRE
# Sequence of UniProt P04083 (P04083 whole entry, looked up): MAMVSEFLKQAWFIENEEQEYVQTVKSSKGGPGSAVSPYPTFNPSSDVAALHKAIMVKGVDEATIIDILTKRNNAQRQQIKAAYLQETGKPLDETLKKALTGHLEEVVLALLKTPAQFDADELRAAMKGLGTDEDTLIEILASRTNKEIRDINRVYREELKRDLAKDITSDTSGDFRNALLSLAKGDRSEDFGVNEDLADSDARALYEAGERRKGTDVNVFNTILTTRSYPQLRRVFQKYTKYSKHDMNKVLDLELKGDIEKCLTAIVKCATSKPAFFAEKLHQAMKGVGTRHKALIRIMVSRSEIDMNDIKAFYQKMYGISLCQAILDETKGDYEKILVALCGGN
# Sequence of UniProt Q96NW4 (Q96NW4 whole entry, looked up): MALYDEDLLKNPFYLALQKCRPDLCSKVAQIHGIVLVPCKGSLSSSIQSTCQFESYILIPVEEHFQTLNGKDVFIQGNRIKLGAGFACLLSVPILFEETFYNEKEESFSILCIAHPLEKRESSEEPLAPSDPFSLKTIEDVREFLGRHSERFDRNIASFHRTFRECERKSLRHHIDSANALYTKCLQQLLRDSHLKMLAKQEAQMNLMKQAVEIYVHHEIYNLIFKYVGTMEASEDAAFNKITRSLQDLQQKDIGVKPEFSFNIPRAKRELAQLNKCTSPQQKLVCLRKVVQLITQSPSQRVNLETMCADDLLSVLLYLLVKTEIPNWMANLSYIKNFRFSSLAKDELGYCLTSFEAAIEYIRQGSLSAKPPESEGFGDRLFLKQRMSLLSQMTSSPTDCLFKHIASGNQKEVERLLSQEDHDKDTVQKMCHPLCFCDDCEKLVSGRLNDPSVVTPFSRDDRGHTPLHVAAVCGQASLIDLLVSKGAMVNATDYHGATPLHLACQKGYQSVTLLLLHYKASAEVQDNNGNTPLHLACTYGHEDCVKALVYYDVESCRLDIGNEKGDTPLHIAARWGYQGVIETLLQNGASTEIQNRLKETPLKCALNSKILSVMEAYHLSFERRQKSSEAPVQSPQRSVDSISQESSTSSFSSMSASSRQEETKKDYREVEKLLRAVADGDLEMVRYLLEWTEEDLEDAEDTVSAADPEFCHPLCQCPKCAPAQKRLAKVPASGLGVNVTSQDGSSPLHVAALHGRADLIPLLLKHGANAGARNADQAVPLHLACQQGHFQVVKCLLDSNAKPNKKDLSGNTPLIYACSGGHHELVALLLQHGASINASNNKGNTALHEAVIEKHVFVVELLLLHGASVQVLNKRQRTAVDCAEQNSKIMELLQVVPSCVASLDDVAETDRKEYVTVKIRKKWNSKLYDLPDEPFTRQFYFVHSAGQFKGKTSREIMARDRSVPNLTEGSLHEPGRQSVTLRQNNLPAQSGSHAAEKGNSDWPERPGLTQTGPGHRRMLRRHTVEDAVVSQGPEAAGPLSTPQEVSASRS
# Sequence of UniProt O43823 (O43823 whole entry, looked up): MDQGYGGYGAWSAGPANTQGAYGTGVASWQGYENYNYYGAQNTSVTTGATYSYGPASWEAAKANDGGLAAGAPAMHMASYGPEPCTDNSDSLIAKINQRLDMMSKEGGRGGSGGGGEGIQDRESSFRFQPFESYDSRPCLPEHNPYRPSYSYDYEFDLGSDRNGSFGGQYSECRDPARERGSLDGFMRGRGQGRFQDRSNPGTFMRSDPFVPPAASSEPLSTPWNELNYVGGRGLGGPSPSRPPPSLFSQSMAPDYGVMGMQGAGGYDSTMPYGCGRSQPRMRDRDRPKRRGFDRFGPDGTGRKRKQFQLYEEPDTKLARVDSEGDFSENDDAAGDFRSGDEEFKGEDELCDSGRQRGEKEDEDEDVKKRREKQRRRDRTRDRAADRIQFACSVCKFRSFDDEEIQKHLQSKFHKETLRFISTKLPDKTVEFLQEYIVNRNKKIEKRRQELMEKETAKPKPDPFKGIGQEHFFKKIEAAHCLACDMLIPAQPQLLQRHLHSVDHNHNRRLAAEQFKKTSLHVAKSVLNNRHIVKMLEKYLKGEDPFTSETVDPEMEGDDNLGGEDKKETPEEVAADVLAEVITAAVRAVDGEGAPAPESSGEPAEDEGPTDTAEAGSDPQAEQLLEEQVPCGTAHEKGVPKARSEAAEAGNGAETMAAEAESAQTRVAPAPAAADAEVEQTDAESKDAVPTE
# Sequence of UniProt P24752 (P24752 whole entry, looked up): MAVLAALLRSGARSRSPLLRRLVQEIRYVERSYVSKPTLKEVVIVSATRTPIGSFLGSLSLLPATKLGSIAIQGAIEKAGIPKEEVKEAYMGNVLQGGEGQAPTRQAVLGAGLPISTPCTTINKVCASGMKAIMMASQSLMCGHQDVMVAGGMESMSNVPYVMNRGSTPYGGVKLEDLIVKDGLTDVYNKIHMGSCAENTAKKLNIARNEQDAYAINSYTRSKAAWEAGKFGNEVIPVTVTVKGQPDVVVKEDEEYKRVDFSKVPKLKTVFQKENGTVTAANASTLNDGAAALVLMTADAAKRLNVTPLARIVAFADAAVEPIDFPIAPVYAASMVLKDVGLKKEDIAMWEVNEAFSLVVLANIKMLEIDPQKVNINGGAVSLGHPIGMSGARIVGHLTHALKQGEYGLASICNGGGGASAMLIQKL
# Sequence of UniProt P07311 (P07311 whole entry, looked up): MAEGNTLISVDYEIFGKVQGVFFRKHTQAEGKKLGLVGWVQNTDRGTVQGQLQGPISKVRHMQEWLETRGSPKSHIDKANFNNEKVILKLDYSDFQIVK
row,Target,log2 fold change
1,ARHGAP25 isoform 4 (UniProt P42331),-0.005
2,ARAF (UniProt P10398),0.006
3,ANP32A (UniProt P39687),0.096
4,ALDH5A1 isoform 2 (UniProt P51649),-0.011
5,ANP32E (UniProt Q9BTT0),-0.017
6,AKAP8L (UniProt Q9ULX6),-0.153
7,ABHD13 (UniProt Q7L211),-0.104
8,ANXA11 (UniProt P50995),0.012
9,ADD1 isoform 3 (UniProt P35611),0.002
10,AK2 (UniProt P54819),0.061
11,AKAP8 (UniProt O43823),-0.071
12,ARFGAP1 (UniProt Q8N6T3),0.202
13,ANAPC7 (UniProt Q9UJX3),0.023
14,ALDH6A1 (UniProt Q02252),-0.017
15,ANKRD27 (UniProt Q96NW4),-0.009
16,ALG13 (UniProt Q9NP73),-0.015
17,ASB6 (UniProt Q9NWX5),0.004
18,ACAT1 (UniProt P24752),-0.005

row,Target,log2 fold change
1,ANKRD54 (UniProt Q6NXT1),0.044
2,AKT2 (UniProt P31751),-0.015
3,AP5B1 (UniProt Q2VPB7),0.272
4,ANXA1 (UniProt P04083),0.008
5,ARHGAP21 (UniProt Q5T5U3),0.013
6,ACYP1 (UniProt P07311),0.009
7,AKAP11 (UniProt Q9UKA4),-0.036
8,ALDH2 (UniProt P05091),-0.023
9,ARHGAP6 (UniProt O43182),-0.003
10,ACSL1 (UniProt P33121),0.053
11,ARMC6 (UniProt Q6NXE6),0
12,AFF1 isoform 2 (UniProt P51825),0.064
13,ANKRD30A (UniProt Q9BXX3),-0.068
14,AMDHD2 isoform 3 (UniProt Q9Y303),0.003
15,ANXA5 (UniProt P08758),0.015
16,ACTG1 (UniProt I3L4N8),-0.065
17,ARL15 (UniProt Q9NXU5),0.06

# Compound: Cc1ccc(NC(=O)c2ccc(CN3CC[C@H](N(C)C)C3)c(C(F)(F)F)c2)cc1Nc1nccc(-c2cncnc2)n1 [bafetinib]
# Experiment: as above
# Method in brief: as §1
row,Target,log2 fold change
1,ARHGAP25 isoform 4 (UniProt P42331),-0.075
2,ARAF (UniProt P10398),-0.047
3,ANP32A (UniProt P39687),0.126
4,ALDH5A1 isoform 2 (UniProt P51649),0.008
5,ANP32E (UniProt Q9BTT0),-0.003
6,AKAP8L (UniProt Q9ULX6),0.016
7,ABHD13 (UniProt Q7L211),-0.197
8,ANXA11 (UniProt P50995),-0.03
9,ADD1 isoform 3 (UniProt P35611),0.002
10,AK2 (UniProt P54819),0.005
11,AKAP8 (UniProt O43823),-0.119
12,ARFGAP1 (UniProt Q8N6T3),-0.157
13,ANAPC7 (UniProt Q9UJX3),-0.036
14,ALDH6A1 (UniProt Q02252),0.122
15,ANKRD27 (UniProt Q96NW4),-0.059
16,ALG13 (UniProt Q9NP73),-0.025
17,ASB6 (UniProt Q9NWX5),-0.055
18,ACAT1 (UniProt P24752),0.026

row,Target,log2 fold change
1,ANKRD54 (UniProt Q6NXT1),-0.029
2,AKT2 (UniProt P31751),0.051
3,AP5B1 (UniProt Q2VPB7),-0.056
4,ANXA1 (UniProt P04083),0.038
5,ARHGAP21 (UniProt Q5T5U3),-0.133
6,ACYP1 (UniProt P07311),0.005
7,AKAP11 (UniProt Q9UKA4),-0.084
8,ALDH2 (UniProt P05091),0.017
9,ARHGAP6 (UniProt O43182),-0.055
10,ACSL1 (UniProt P33121),-0.038
11,ARMC6 (UniProt Q6NXE6),-0.016
12,AFF1 isoform 2 (UniProt P51825),-0.04
13,ANKRD30A (UniProt Q9BXX3),0.069
14,AMDHD2 isoform 3 (UniProt Q9Y303),0.093
15,ANXA5 (UniProt P08758),-0.018
16,ACTG1 (UniProt I3L4N8),-0.183
17,ARL15 (UniProt Q9NXU5),0.225
